ChEMBL document CHEMBL2218924, “A broad activity screen in support of a chemogenomic map for kinase signalling research and drug discovery” (Biochem J, 2013)

Experiments:
[1] = molecular target: Mitogen-activated protein kinase 10 (Homo sapiens) (UniProt P53779); conditions: at 10 µM
[2] = molecular target: Vascular endothelial growth factor receptor 2 (Homo sapiens) (UniProt P35968); conditions: at 1 µM
[3] = molecular target: Vascular endothelial growth factor receptor 2 (Homo sapiens) (UniProt P35968); conditions: at 10 µM
[4] = molecular target: LIM domain kinase 1 (Homo sapiens) (UniProt P53667); conditions: at 1 µM
LIM domain kinase 1 (Homo sapiens), sequence (P53667 whole entry, looked up, the tested form may be a part): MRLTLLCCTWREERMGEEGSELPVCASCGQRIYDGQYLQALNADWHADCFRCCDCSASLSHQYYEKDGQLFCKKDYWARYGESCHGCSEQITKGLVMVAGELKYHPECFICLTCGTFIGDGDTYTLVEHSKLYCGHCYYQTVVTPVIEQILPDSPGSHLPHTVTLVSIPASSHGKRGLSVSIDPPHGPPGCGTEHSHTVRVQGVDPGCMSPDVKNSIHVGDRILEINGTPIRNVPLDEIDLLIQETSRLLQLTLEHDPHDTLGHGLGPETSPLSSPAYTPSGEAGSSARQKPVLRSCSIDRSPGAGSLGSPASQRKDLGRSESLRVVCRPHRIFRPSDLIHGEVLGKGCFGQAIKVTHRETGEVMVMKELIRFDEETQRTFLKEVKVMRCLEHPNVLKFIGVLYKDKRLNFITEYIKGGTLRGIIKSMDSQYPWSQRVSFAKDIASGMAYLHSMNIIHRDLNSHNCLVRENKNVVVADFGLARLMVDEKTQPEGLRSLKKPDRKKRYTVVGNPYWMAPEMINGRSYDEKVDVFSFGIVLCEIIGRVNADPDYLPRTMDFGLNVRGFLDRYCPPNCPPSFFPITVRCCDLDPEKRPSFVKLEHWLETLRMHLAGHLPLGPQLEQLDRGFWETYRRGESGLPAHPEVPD

[5] = molecular target: LIM domain kinase 1 (Homo sapiens) (UniProt P53667); conditions: at 10 µM
[6] = molecular target: T1, Serine/threonine-protein kinase STK11 (Homo sapiens) (UniProt Q15831); conditions: at 1 µM
T1 sequence (whole entry): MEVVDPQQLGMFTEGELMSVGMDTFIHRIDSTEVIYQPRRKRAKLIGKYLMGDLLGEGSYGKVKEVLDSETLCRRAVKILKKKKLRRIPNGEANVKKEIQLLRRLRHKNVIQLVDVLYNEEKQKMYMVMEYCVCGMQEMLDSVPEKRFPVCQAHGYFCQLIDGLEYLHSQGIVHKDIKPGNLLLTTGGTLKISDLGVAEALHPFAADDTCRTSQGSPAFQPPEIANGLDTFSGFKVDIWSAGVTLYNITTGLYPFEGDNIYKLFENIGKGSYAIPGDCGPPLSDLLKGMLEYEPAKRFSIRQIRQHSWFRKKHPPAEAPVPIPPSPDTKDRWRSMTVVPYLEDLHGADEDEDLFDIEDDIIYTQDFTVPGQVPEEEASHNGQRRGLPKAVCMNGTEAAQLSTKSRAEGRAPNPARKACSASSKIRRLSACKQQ

[7] = molecular target: T1, Serine/threonine-protein kinase STK11 (Homo sapiens); conditions: at 10 µM
[8] = molecular target: Serine/threonine-protein kinase 10 (Homo sapiens) (UniProt O94804); conditions: at 1 µM
Serine/threonine-protein kinase 10 (Homo sapiens), sequence (O94804 whole entry, looked up): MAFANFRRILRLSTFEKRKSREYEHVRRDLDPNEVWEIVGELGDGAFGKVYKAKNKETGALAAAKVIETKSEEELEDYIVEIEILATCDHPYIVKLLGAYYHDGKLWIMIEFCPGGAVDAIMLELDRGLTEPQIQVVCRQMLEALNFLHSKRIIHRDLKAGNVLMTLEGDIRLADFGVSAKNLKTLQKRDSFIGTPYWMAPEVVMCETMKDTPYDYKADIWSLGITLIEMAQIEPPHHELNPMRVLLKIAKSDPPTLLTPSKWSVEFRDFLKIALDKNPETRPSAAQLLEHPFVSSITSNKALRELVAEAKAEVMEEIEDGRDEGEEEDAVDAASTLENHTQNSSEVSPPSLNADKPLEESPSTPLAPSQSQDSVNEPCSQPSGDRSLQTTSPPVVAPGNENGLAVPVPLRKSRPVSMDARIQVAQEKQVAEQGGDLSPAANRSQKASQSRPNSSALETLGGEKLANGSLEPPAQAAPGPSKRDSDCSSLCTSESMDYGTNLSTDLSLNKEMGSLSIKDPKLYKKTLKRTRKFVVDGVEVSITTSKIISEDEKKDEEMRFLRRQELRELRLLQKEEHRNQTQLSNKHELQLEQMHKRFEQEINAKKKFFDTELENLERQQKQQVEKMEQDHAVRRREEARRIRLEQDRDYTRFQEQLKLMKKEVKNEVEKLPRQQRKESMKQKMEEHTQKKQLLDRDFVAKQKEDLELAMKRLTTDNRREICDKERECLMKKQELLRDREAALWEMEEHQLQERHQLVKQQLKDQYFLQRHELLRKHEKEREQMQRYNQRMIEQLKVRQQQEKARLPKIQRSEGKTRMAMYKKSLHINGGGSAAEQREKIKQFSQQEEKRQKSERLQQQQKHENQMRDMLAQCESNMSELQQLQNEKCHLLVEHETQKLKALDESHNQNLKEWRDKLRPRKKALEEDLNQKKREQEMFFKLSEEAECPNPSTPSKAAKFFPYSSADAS

[9] = molecular target: Serine/threonine-protein kinase 10 (Homo sapiens) (UniProt O94804); conditions: at 10 µM
[10] = molecular target: Tyrosine-protein kinase Lck (Homo sapiens) (UniProt P06239); conditions: at 1 µM
Tyrosine-protein kinase Lck (Homo sapiens), sequence (P06239 2-509 limits assumed): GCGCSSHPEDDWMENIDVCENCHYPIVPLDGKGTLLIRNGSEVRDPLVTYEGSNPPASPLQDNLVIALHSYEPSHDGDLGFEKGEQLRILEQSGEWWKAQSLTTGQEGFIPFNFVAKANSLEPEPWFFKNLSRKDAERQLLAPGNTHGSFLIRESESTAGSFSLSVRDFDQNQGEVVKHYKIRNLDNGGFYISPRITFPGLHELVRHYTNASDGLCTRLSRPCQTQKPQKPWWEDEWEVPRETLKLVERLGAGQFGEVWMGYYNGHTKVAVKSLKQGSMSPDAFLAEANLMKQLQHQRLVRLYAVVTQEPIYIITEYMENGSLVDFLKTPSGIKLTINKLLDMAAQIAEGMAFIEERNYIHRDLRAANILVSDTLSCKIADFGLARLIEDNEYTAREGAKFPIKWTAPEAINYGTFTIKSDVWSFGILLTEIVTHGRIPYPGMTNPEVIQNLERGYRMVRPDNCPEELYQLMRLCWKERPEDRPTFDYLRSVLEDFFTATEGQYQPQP

[11] = molecular target: Tyrosine-protein kinase Lck (Homo sapiens) (UniProt P06239); conditions: at 10 µM
[12] = molecular target: Tyrosine-protein kinase Lck (Homo sapiens) (UniProt P06239); conditions: at 1 µM; remark: listed apart in the source
[13] = molecular target: Tyrosine-protein kinase Lck (Homo sapiens) (UniProt P06239); conditions: at 10 µM; remark: listed apart in the source
[14] = molecular target: Tyrosine-protein kinase Lyn (Homo sapiens) (UniProt P07948); conditions: at 1 µM
Tyrosine-protein kinase Lyn (Homo sapiens), sequence (P07948 2-512 limits assumed): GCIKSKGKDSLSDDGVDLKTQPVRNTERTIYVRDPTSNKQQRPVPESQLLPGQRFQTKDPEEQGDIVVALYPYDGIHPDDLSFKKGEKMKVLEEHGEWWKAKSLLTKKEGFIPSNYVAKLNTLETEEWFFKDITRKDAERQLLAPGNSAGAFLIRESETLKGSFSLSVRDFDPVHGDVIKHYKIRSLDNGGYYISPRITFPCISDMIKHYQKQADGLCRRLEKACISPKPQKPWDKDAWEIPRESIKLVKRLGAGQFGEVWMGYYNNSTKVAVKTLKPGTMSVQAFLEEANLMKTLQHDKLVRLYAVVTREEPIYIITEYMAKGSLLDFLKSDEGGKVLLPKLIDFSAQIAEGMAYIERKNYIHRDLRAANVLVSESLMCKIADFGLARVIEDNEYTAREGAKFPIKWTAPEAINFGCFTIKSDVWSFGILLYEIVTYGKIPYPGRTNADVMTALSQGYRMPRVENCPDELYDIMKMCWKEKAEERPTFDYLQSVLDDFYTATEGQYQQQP

[15] = molecular target: Tyrosine-protein kinase Lyn (Homo sapiens) (UniProt P07948); conditions: at 10 µM
[16] = molecular target: Mitogen-activated protein kinase 3 (Homo sapiens) (UniProt P27361); conditions: at 1 µM
Mitogen-activated protein kinase 3 (Homo sapiens), sequence (P27361 whole entry): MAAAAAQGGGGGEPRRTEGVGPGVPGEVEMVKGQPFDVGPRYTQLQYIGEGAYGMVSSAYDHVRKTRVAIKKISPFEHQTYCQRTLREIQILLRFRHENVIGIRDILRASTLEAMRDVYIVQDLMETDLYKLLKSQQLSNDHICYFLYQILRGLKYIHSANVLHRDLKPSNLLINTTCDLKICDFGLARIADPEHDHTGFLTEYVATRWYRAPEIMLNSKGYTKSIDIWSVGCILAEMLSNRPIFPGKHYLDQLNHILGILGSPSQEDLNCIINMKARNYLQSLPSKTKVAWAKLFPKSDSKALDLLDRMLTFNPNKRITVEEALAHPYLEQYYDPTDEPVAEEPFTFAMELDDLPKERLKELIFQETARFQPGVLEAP

[17] = molecular target: Mitogen-activated protein kinase 3 (Homo sapiens) (UniProt P27361); conditions: at 10 µM
[18] = molecular target: Mitogen-activated protein kinase 1 (Homo sapiens) (UniProt P28482); conditions: at 1 µM
Mitogen-activated protein kinase 1 (Homo sapiens), sequence (P28482 whole entry): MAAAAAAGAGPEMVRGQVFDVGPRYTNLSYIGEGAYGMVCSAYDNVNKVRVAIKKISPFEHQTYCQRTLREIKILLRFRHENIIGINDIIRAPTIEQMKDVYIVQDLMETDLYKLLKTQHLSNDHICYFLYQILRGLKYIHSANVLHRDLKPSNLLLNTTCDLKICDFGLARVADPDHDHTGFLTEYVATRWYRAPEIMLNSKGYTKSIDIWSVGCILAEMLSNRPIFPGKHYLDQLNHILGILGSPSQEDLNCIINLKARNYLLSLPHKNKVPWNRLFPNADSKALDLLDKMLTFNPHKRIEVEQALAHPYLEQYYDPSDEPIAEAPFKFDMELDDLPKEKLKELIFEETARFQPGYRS

[19] = molecular target: Mitogen-activated protein kinase 1 (Homo sapiens) (UniProt P28482); conditions: at 10 µM
[20] = molecular target: MAP kinase-activated protein kinase 2 (Homo sapiens) (UniProt P49137); conditions: at 1 µM
MAP kinase-activated protein kinase 2 (Homo sapiens), sequence (P49137 whole entry, looked up): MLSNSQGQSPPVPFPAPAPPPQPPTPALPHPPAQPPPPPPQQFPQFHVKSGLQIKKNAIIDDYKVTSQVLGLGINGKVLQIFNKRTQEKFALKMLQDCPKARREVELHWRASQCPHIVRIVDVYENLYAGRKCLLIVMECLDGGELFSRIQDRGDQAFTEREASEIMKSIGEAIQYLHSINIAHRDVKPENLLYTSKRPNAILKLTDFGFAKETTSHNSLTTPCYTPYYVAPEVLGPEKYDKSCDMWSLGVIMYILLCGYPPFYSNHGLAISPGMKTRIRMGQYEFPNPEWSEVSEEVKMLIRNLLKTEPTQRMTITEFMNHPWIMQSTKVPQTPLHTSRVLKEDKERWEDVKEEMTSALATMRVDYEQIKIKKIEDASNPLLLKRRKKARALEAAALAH

Mitogen-activated protein kinase 10 (Homo sapiens), sequence (P53779 whole entry): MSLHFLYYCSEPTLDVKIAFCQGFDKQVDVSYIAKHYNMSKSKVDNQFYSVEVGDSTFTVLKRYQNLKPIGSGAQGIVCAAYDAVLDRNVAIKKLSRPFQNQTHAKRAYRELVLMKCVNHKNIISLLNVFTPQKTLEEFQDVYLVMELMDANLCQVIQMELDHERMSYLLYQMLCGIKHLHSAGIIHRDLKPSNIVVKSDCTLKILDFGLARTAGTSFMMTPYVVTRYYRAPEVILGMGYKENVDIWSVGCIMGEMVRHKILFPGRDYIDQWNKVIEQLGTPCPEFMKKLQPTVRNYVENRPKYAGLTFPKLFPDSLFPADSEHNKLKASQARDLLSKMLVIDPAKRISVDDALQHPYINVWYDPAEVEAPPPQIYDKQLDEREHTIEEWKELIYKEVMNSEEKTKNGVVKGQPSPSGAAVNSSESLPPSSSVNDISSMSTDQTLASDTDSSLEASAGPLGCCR

Structure (SMILES)	residual activity [1]	residual activity [2]	residual activity [3]	residual activity [4]	residual activity [5]	residual activity [6]	residual activity [7]	residual activity [8]	residual activity [9]	residual activity [10]	residual activity [11]	residual activity [12]	residual activity [13]	residual activity [14]	residual activity [15]	residual activity [16]	residual activity [17]	residual activity [18]	residual activity [19]	residual activity [20]
O=C(Nc1cccc(Nc2nccc(Nc3cccc(C(F)(F)F)c3)n2)c1)C1CC1	-3%	81%	25%	26%	4%	100%	94%	66%	44%	73%	19%	57%	42%	41%	6%	89%	91%	89%	84%	115%
CO[C@H]1C[C@@H]2CC[C@@H](C)[C@@](O)(O2)C(=O)C(=O)N2CCCC[C@H]2C(=O)O[C@H]([C@H](C)C[C@@H]2CC[C@@H](O)[C@H](OC)C2)CC(=O)[C@H](C)/C=C(\C)[C@@H](O)[C@@H](OC)C(=O)[C@H](C)C[C@H](C)/C=C/C=C/C=C/1C	153%	100%	96%	102%	91%	101%	99%	85%	90%	121%	80%	102%	124%	86%	131%	83%	116%	102%	101%	86%
COc1cc2ncnc(Nc3ccc(NC(=O)c4ccccc4)cc3)c2cc1OC	76%	95%	35%	110%	56%	108%	109%	71%	33%	70%	17%	30%	9%	32%	6%	88%	83%	103%	103%	108%
Nc1nc(Nc2ccc(S(N)(=O)=O)cc2)nn1C(=S)Nc1c(F)cccc1F	3%	0%	0%	5%	2%	87%	41%	0%	0%	4%	16%	8%	18%	6%	1%	29%	3%	49%	3%	44%
Cc1nc(-c2ccccc2)c(-c2ccncc2)o1	19%	95%	78%	106%	86%	111%	100%	119%	105%	92%	59%	45%	42%	0%	0%	116%	97%	118%	100%	95%
O=[N+]([O-])c1ccc(-c2nc(-c3ccc(F)cc3)c(-c3ccncc3)[nH]2)cc1	21%	85%	93%	96%	90%	98%	99%	114%	108%	71%	86%	92%	82%	75%	23%	85%	72%	113%	109%	92%
CCN(CC)CCCCN1c2ccccc2Oc2ccc(Cl)cc21	137%	112%	104%	133%	98%	103%	94%	110%	100%	84%	120%	101%	64%	102%	67%	112%	114%	116%	104%	115%
Oc1ccc(-c2nc(-c3ccc(F)cc3)c(-c3ccncc3)[nH]2)cc1	-2%	98%	49%	101%	69%	108%	99%	92%	59%	61%	45%	80%	26%	66%	11%	123%	93%	113%	98%	87%
COc1cccc(-c2cc(=O)c3ccccc3o2)c1N	95%	101%	102%	93%	93%	103%	100%	114%	105%	85%	85%	103%	93%	93%	80%	106%	90%	114%	96%	99%
Oc1c2ccccc2c2c3c(cccc13)N=N2	-6%	17%	3%	64%	30%	75%	41%	87%	62%	70%	69%	89%	43%	70%	30%	59%	72%	88%	55%	79%
COc1ccc(S(=O)(=O)N(CCO)c2ccccc2CN(C)C/C=C/c2ccc(Cl)cc2)cc1	88%	100%	95%	93%	83%	100%	93%	107%	89%	80%	51%	105%	43%	97%	65%	82%	70%	111%	103%	78%
CN(C)c1ccc(/C=C2\C(=O)Nc3ccccc32)cc1	106%	4%	3%	108%	89%	94%	102%	100%	77%	129%	55%	83%	71%	86%	63%	91%	69%	107%	100%	121%
O=C1c2ccccc2-[n+]2ccc3c([nH]c4ccccc43)c21	62%	88%	78%	91%	88%	100%	97%	94%	90%	85%	69%	81%	74%	88%	65%	85%	94%	107%	108%	81%
